Reference: PubChem BioAssay
Values without a mark were called inactive. Unless noted, no rule for the calls is given here.

What was measured:
[1] = hESC survival regulators, cell-based (AID 493140); conditions: human embryonic stem cell survival screen; stronger effect = higher value;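 also: cells exposed to compounds for four days before counting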
[2] = Cy5 fluorescence interference with SSB-bound oligo, artefact control for HCV NS3 helicase inhibitor project, biochemical, NIH Clinical Collection, E. coli SSB (AID 743268)
[3] = system: Hepatitis C virus NS3 helicase; assay: HCV NS3 helicase inhibitors, primary screen, biochemical, fluorescence polarization, NIH Clinical Collection (AID 743270); conditions: NS3 helicase binding to Cy5-dT15 DNA, stronger effect = higher value, concentration not given here
[4] = target: Single-stranded DNA-binding protein (Escherichia coli (strain K12)) (UniProt P0AGE0); assay: E. coli SSB displacement from DNA, counter-screen for HCV NS3 helicase inhibitor project, biochemical, fluorescence polarization, NIH Clinical Collection (AID 743271; in the data active = inhibition above about 28%); conditions: stronger effect = higher value, concentration not given here
[5] = fluorescence interference in NS3h assay format, artefact control for HCV NS3 helicase inhibitor project, biochemical, NIH Clinical Collection (AID 743272); conditions: fluorescence interference counterscreen, stronger effect = lower value;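 also: HCV NS3 helicase with a Cy5 labelled single stranded DNA probe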

SMILES	survival [1]	fluorescence ratio [2]	inhibition [3]	inhibition [4]	fluorescence ratio [5]
C=C(NC(=O)C(=C)NC(=O)c1csc(C2=NC3c4csc(n4)C4NC(=O)c5csc(n5)C(C(C)(O)C(C)O)NC(=O)C5CSC(=N5)/C(=C/C)NC(=O)C(C(C)O)NC(=O)c5csc(n5)C3(CC2)NC(=O)C(C)NC(=O)C(=C)NC(=O)C(C)NC(=O)C(C(C)CC)NC2C=Cc3c(C(C)O)cc(nc3C2O)C(=O)OC4C)n1)C(N)=O (stereo not given)	0.917				
CO[C@H]1/C=C/O[C@@]2(C)Oc3c(C)c(O)c4c(O)c(c5c(c4c3C2=O)=NC2(CCN(CC(C)C)CC2)N=5)NC(=O)/C(C)=C\C=C\[C@H](C)[C@H](O)[C@@H](C)[C@@H](O)[C@@H](C)[C@H](OC(C)=O)[C@@H]1C		1.02	1.36%	6.39%	0.96
